Assay outcomes deposited in PubChem by several laboratories.
PrP 5UTR inh – inhibition of PrP 5' UTR reporter expression; AID 488862; inhibition, % (no concentration beside the values); cell-based PrP 5' UTR mRNA reporter, plate reader; hit rate 0.35% among 340,000; in the data active = inhibition above about 52%; also: 0 = median of the neutral control wells
SSB-PriA inh – K. pneumoniae PriA-SSBct interaction inhibition; AlphaScreen SSBct-PriA binding, biotinylated peptide; inhibition, % at 33 µM; hit rate 0.6% among 430,000; AID 1272365; in the data active = inhibition mostly above about 37%, no sharp cut-off; inactive = mostly below about 20%;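 also: plate controls were negative control peptide for no effect and reference peptide for full effect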
FadD28 FP inh – inhibitors of Mycobacterium tuberculosis FadD28 bisubstrate binding; FadD28 bisubstrate probe binding, fluorescence polarization; inhibition, % at 12.5 µM; hit rate 0.22% among 360,000; AID 588549; in the data active = inhibition above about 8.5%, passing the limit was not always enough
Rv3671c protease – inhibitors of M. tuberculosis serine protease Rv3671c. P9WHR9. hit rate 0.048% among 320,000. AID 2606. inhibition, % at 5.96 µM; in the data active = inhibition above about 38%;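 also: extracellular domain of Rv3671c used as enzyme; 0% = enzyme with DMSO and 100% = no enzyme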
UGM FP inh – inhibitors of M. tuberculosis UDP-galactopyranose mutase | purified UGM, fluorescence polarization probe displacement | inhibition, % at 10 µM | P9WIQ1 | hit rate 0.06% among 320,000; in the data active = inhibition above about 10%, passing the limit was not always enough
Target sequence (P9WIQ1 whole entry, looked up): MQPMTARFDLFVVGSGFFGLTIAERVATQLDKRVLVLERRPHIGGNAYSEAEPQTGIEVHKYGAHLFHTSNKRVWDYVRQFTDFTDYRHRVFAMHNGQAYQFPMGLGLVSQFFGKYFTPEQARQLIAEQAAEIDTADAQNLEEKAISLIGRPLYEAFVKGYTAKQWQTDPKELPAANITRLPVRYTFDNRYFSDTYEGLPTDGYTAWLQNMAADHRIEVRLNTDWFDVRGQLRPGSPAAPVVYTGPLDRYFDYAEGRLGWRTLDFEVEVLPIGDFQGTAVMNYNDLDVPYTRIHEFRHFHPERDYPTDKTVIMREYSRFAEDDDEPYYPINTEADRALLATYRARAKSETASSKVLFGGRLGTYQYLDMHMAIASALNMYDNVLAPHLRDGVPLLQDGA
PrPC surface inh – inhibitors of human cell surface prion protein PrPC. P04156. TR-FRET read-out. inhibition, % at 13.8 µM. hit rate 0.43% among 370,000. AID 720596; in the data active = inhibition above about 24%; also: 0% = median of the test wells and 100% = reference compound wells
PrP UTR cherry – prion 5' UTR mRNA inhibition, cherry-pick retest | shares compounds with PrP 5UTR inh | cell-based prion protein 5' UTR reporter, plate reader | inhibition, % at 2.5 µM | hit rate 48% among 1,100 | AID 504592; in the data active = inhibition above about 54%
Starred values were filed as active, the others as inactive; i = inactive; ? = inconclusive; nt = not tested or not shown. The list is not random: actives were taken first. Their share in the collection is about 1.2%.

SMILES | PrP 5UTR inh | SSB-PriA inh | FadD28 FP inh | Rv3671c protease | UGM FP inh | PrPC surface inh | PrP UTR cherry
CCC(=O)N1CCc2cc(S(=O)(=O)N(C)c3ccc(OC)cc3OC)ccc21 | -6.8 | -1.4 | -1.3 | 6.8 | 0.6 | 4.5 | nt
CC[C@H](C)Sc1nc(-c2ccc(F)cc2)nc2c1c(=O)n(C)c(=O)n2C | nt | -4.0 | nt | nt | nt | nt | nt
CCOC(=O)c1c(C)[nH]c(C(=O)N/N=C/c2ccc(Br)cc2)c1C | 55.1* | i | -3.8 | -48.6 | -0.3 | 2.2 | 87.7*
O=C(O)c1cc(S(=O)(=O)N2CCSC(c3ccccc3)CC2)ccc1F (centres undefined) | nt | -4.0 | nt | nt | nt | nt | nt
O=C(NCc1cccs1)[C@H]1CCCN(c2cc(-n3ccc4ccccc43)ncn2)C1 | nt | 3.0 | nt | nt | nt | nt | nt
CS(=O)(=O)N1CCN(c2ncnc3c2cnn3-c2ccccc2)CC1 | 55.3* | -1.8 | 1.4 | 3.4 | 1.7 | -0.3 | -28.0
Cc1cc2sc3ccc(C#CC4(O)CCCCC4)cc3c(=O)c2cc1C | 92.3* | -2.7 | -4.0 | -19.8 | -0.8 | 2.4 | 92.8*
COC(=O)c1ccc2c(c1)c(-c1ccccc1)c(-c1ccccc1)n2C | 84.6* | -2.1 | -1.5 | nt | nt | -2.5 | -27.4
CN(C)c1ccc(CCc2ccc(N)cc2)cc1 | 57.2* | 10.2 | 0.0 | 7.1 | -2.6 | 13.2 | 53.3*
O=S(=O)(Cc1cc(-c2ccccc2)no1)c1ccccc1 | 50.9* | -12.7 | 0.5 | 4.7 | 0.3 | 1.0 | 4.6
C[C@@H]1O[C@@H](O[C@@H]2C=C3CC[C@@H]4C(CC[C@]5(C)[C@@H](c6ccc(=O)oc6)CC[C@]45O)[C@@]3(C)CC2)[C@H](O)[C@H](O)[C@H]1O (some centres undefined) | 94.0* | -9.4 | -0.9 | -2.8 | 1.7 | -7.1 | 89.7*
Cc1cc(C)c2sc(NC(=O)CSc3ccc(F)cc3)nc2c1 | nt | -6.0 | nt | nt | nt | nt | nt
NC(=O)CC(NC(=O)Cc1cccc2ccccc12)c1ccc(NCc2ccc(F)cc2)c([N+](=O)[O-])c1 (centres undefined) | 74.7* | -5.2 | -2.4 | -50.6 | 3.2 | -7.5 | -27.5
COc1ccc(-c2cn3c(C)c(C(=O)NCCc4ccccc4OC)sc3n2)cc1 | nt | -4.0 | nt | nt | nt | nt | nt
Cc1cc(C2=NNC(=NC3CC3)SC2)c(C)n1Cc1ccco1 | 87.7* | -6.8 | -5.8 | -2.0 | -0.8 | -1.9 | 86.9*
COC1=C(C)C(=O)C2=C(C1=O)C(CO)N1C(C#N)C3CC4C(C1C2N1CCOC41)N3C (centres undefined) | 76.5* | -14.4 | -1.2 | nt | nt | -6.5 | 92.0*
O=C(c1cc2ccccc2o1)N1CCN(c2ncnc3c2nnn3-c2ccccc2)CC1 | nt | 4.0 | nt | nt | nt | nt | nt
O=C(N/N=C/c1cc2c(cc1Br)OCO2)c1cccnc1 | 62.2* | nt | -3.0 | 6.9 | 2.2 | -8.3 | -14.1
Cn1c2ccccc2c(=O)c2ccc(C#CC3(N)CCCCC3)cc21 | -11.1 | -25.8 | -9.2 | -1.5 | -1.3 | 2.2 | nt
CCCSc1nc2c(c(=O)[nH]1)C(c1ccc(C)o1)C1=C(CC(C)(C)CC1=O)N2 (centres undefined) | nt | -5.0 | nt | nt | nt | nt | nt
COC(COC(N)=O)C1=C(N2CC2)C(=O)C(C)=C(N2CC2)C1=O (centres undefined) | -28.8 | 1.8 | -3.2 | nt | nt | -25.0 | nt
CC(C)S(=O)(=O)c1ccc(CC(=O)NC2CCN(c3ccccn3)C2)cc1 (centres undefined) | nt | -8.0 | nt | nt | nt | nt | nt
Cc1cc(-c2ccccc2)n(-c2cc(N/N=C/c3ccccc3O)ncn2)n1 | 76.0* | nt | -1.5 | 10.3 | 1.0 | -4.0 | 89.6*
COc1ccc(C(=O)Nc2ccc(C)cn2)c(OC)c1 | 78.8* | -11.1 | -5.1 | -3.5 | -0.4 | 1.7 | 75.1*
Cc1ccc(NC(=O)c2cc3ccccc3oc2=O)cc1S(=O)(=O)N(C)C | 90.4* | -13.2 | 0.2 | -3.9 | 1.8 | nt | 89.6*
SMILES | PrP 5UTR inh | SSB-PriA inh | FadD28 FP inh | Rv3671c protease | UGM FP inh | PrPC surface inh | PrP UTR cherry
COC(=O)CCC(=O)Nc1sc(C)c(C)c1C(N)=O | -3.0 | 1.7 | -1.3 | 11.6 | -0.3 | 1.5 | nt
COc1cccc2sc(OC3CN(C(=O)NCc4cccs4)C3)nc12 | nt | 6.0 | nt | nt | nt | nt | nt
O=C(/C=C\Nc1ccc2c(c1)OCO2)c1ccccn1 | 80.5* | -9.9 | -1.2 | 4.4 | 0.1 | -2.6 | 77.6*
Cc1ccc(C)c2sc(NC(=O)CN3C(=O)CCC3=O)nc12 | -20.4 | 1.0 | -1.0 | 0.8 | -1.4 | -0.6 | nt
O=C(c1oc(=O)c2ccccc2c1-c1ccccc1)N1CCC(O)CC1 | 68.3* | -10.9 | 0.3 | -4.1 | 0.1 | 9.3 | -21.1
CN(c1ncnc2nc[nH]c12)C1CCCCC1 | nt | 7.0 | nt | nt | nt | nt | nt
CCCN1CCN(CC(=O)Nc2nnc(C)s2)CC1 | 52.0* | -12.4 | -0.5 | 14.8 | 2.0 | 0.7 | -7.0
Cn1c(C(F)(F)F)nn(CCNC(=O)CSCc2ccccc2)c1=O | nt | 1.0 | nt | nt | nt | nt | nt
CCOc1ccc(-n2nnc3c(=O)n(CC(=O)Nc4cc(C(F)(F)F)ccc4Cl)cnc32)cc1 | nt | -13.0 | nt | nt | nt | nt | nt
O=c1[nH]c(=O)n(CCCc2ccccc2)cc1-c1ccccc1 | 63.0* | -7.5 | -3.5 | nt | nt | 0.5 | -15.4
CC1CCc2sc(C(=O)NN)cc2C1 (centres undefined) | -23.8 | -15.8 | -2.9 | -0.7 | -0.5 | 1.9 | nt
O=C(NCc1ccc2c(c1)OCO2)C1CCCN(S(=O)(=O)c2cccc3cccnc23)C1 (centres undefined) | 77.7* | -13.3 | -1.1 | 6.3 | -1.3 | 9.1 | ?
Cc1ccc(C(=O)N/N=C/c2ccc([N+](=O)[O-])s2)cc1 | 74.6* | nt | -1.3 | -0.5 | 1.9 | -27.4 | 77.1*
COc1cccc(N2CCN(C(=O)c3ccc(CS(=O)c4ccccc4C)o3)CC2)c1 (centres undefined) | 56.4* | -2.2 | -1.5 | 4.5 | 1.3 | 11.6 | 83.5*
Cn1ccc(C(=O)Nc2sc3c(c2C(N)=O)CCC3)n1 | nt | 2.0 | nt | nt | nt | nt | nt
CC[C@@]1(O)C(=O)OCc2c1cc1n(c2=O)Cc2cc3c(NC(=O)CN)cccc3nc2-1 | 85.0* | -11.0 | -2.2 | -2.7 | -4.4 | -3.0 | 70.5*
CN(C(=O)COC(=O)c1ccc(Cl)nc1)C1CCS(=O)(=O)C1 (centres undefined) | 67.9* | -3.3 | -0.6 | 4.4 | 0.0 | -2.4 | -19.6
COc1cc(/C=C2/SC(=S)N(CC(=O)O)C2=O)ccc1OC(=O)c1cccs1 | 1.4 | -1.1 | 3.3 | -5.1 | -2.8 | -20.0 | nt
O=c1c(Cl)c(N2CCCCC2)cnn1-c1nc2ccccc2[nH]1 | 74.8* | -4.7 | -0.3 | 1.3 | -1.4 | 0.8 | 69.2*
O=C1c2ccccc2S(=O)(=O)N1Cc1nc2ccccc2s1 | 70.5* | -14.5 | -3.7 | -2.4 | -1.6 | 1.4 | ?
Cc1cccc(C)c1OCc1n[nH]c(=S)o1 | 73.2* | -2.4 | -1.2 | -1.0 | 3.1 | 1.4 | -25.5
